Experimental data as given in PubChem BioAssay (NCI).
The panel holds about 83,000 compounds, 20% with a hit somewhere; the sample as a whole holds those more often.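 48-hour exposure, single concentration, 96-well plates; percent growth endpoint where 0 means no net growth. Active: below 10.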 A number with no mark means an inactive call. Active and inactive are the calls of the source.

Experiments:
Experiment in all cases: NCI-60 one-dose screen, 48 h (100 = growth as untreated, 0 = no growth, -100 = all killed)
Conditions in all cases: 10 µM
NCI-H23 lung = tested on: NCI-H23 lung
NCI-H226 lung = tested on: NCI-H226 lung
NCI-H322M lung = tested on: NCI-H322M lung
HOP-62 NSCLC = tested on: HOP-62 NSCLC
NCI-H460 lung = tested on: NCI-H460 lung
NCI-H522 lung = tested on: NCI-H522 lung
A549/ATCC NSCLC = tested on: A549/ATCC NSCLC
786-0 renal = tested on: 786-0 renal
COLO 205 colon = tested on: COLO 205 colon
DU-145 prostate = tested on: DU-145 prostate
K-562 leukemia = tested on: K-562 leukemia
MALME-3M melanoma = tested on: MALME-3M melanoma
MDA-MB-231 breast = tested on: MDA-MB-231 breast
RXF 393 renal = tested on: RXF 393 renal
SF-268 CNS = tested on: SF-268 CNS
SF-295 CNS = tested on: SF-295 CNS
SF-539 CNS = tested on: SF-539 CNS
UACC-257 melanoma = tested on: UACC-257 melanoma
M14 melanoma = tested on: M14 melanoma
HCT-15 colon = tested on: HCT-15 colon

SMILES | growth (NCI-H23 lung) | growth (NCI-H226 lung) [%] | growth (NCI-H322M lung) | growth (HOP-62 NSCLC) | growth (NCI-H460 lung) | growth (NCI-H522 lung) | growth (A549/ATCC NSCLC) | growth (786-0 renal) | growth (COLO 205 colon) | growth (DU-145 prostate) | growth (K-562 leukemia) | growth (MALME-3M melanoma) | growth (MDA-MB-231 breast) | growth (RXF 393 renal) | growth (SF-268 CNS) | growth (SF-295 CNS) | growth (SF-539 CNS) | growth (UACC-257 melanoma) | growth (M14 melanoma) | growth (HCT-15 colon)
COc1cccc(-c2cc(-c3cccc(NS(C)(=O)=O)c3)nc(N)c2C#N)c1O | 26.7% | 74.5 | 34.6% | 52.1% | 8.75% (active) | 0.405% (active) | 31% | 49.4% | -6.05% (active) | 15.1% | 17.1% | -5.49% (active) | 53.7% | 29.3% | 42.6% | -1.4% (active) | 3.03% (active) | 79.8% | 41.3% | 26.7%
COc1ccc(-c2nn(-c3cccc(NC(=O)Nc4cc(C(F)(F)F)cc(C(F)(F)F)c4)c3)cc2-c2ccncc2)cc1Cl | 5.1% (active) | 24.2 | 4.66% (active) | 3.91% (active) | -3.36% (active) | -30% (active) | 0.691% (active) | -12.8% (active) | -88.9% (active) | 17.6% | 7.03% (active) | -19.9% (active) | -63% (active) | -12.6% (active) | 9.51% (active) | -1.97% (active) | -42.9% (active) | -31% (active) | -34.1% (active) | 12.1%
Fc1cc(C(F)(F)F)ccc1-c1cncnc1NC1CCCCCC1 | 92.6% | 82.6 | 104% | 93.1% | 102% | 91.3% | 85.4% | 97.9% | 105% | 101% | 91.3% | 118% | 91% | 88.5% | 115% | 94.5% | 94.8% | 93.9% | 105% | 95.6%
Clc1ccc(-c2cn(-c3ccccc3)c(-c3ccccc3)n2)c(Cl)c1 | 67.6% | 40.7 | -17% (active) | 31.6% | -100% (active) | 42.6% | -8.47% (active) | -50.3% (active) | -64.3% (active) | -89.7% (active) | 24.8% | -43.3% (active) | -11.7% (active) | 41.3% | -26.7% (active) | 19.5% | -22.2% (active) | 52.2% | 16.7% | -71.4% (active)
COc1ccc(-c2nn(-c3cccc(NC(=O)c4ccc(Cl)c(Cl)c4)c3)cc2-c2ccncc2)cc1Cl | 94.9% | 83.5 | 83.6% | 94% | 79.4% | 33.3% | 70% | 80% | 86.2% | 92.1% | 36.3% | 58.4% | 78% | 65.9% | 89.8% | 65% | 72.2% | 86.9% | 75.6% | 75.2%
O=C1CC[C@@H]2CCCC[C@@H]2C1 | 99.9% | 105 | 110% | 96.7% | 112% | 90.3% | 107% | 103% | 108% | 123% | 110% | 98.8% | 96% | 130% | 113% | 110% | 102% | 116% | 101% | 113%
CN(C)Cc1cn(-c2ncc(-c3ccc(C(F)(F)F)cc3)c(NC3CCCCCC3)n2)nn1 | 95.6% | 88.8 | 88.3% | 94.2% | 93.4% | 73.5% | 95.2% | 90.4% | 70.9% | 89.3% | 38.2% | 73.5% | 89.5% | 93.6% | 88.5% | 94.3% | 99.3% | 82.8% | 84.5% | 94.1%
COC(=O)C1(C)Cc2cc(OC(C)=O)c(OC(C)=O)cc2N1 (stereo not given) | 91.5% | 113 | 116% | 117% | 107% | -55.8% (active) | 31.6% | 103% | 53.7% | 104% | 16% | 79.7% | 101% | 61.8% | 87.5% | 121% | 91.3% | 19% | 87.3% | 35.6%
COc1ccc(S(=O)(=O)NCCCNc2nccc(-c3c(-c4ccc(F)cc4)nc4sccn34)n2)cc1 | 74.8% | 68.9 | 52.7% | 79.7% | 36.3% | 59.3% | 32% | 72.4% | 26.9% | 58.8% | 17.6% | 57.7% | 75.4% | 68.1% | 50.6% | 45.7% | 93.7% | 67.7% | 57.3% | 57.2%
CCCCCCNC(=O)Oc1ccc(/C(=C(/CC)Cc2ccccc2)c2ccc(OCCN3CCCCC3)cc2)cc1 | 91% | 88.6 | 91.4% | 86.6% | 73.4% | 77.9% | 76.7% | 78.6% | 51.4% | 96.6% | 24% | 93.1% | 83.6% | 73.8% | 80.9% | 114% | 91.9% | 86.1% | 94.7% | 39%
O=C1/C(=C\c2ccc(Cl)cc2)CN(C(=O)c2ccccc2)C/C1=C\c1ccc(Cl)cc1 | 58.2% | 10 | 74.5% | 23.2% | 68.3% | 40.6% | 22.2% | 7.43% (active) | 32.9% | 24.9% | 4.94% (active) | 64.8% | 25% | -22.5% (active) | 26.9% | 1.64% (active) | 61.4% | 67.5% | 2.03% (active) | 10.4%
O=C(CSSCC(=O)c1ccc(Cl)cc1)c1ccc(Cl)cc1 | 79.5% | 88.6 | 72.2% | 78.6% | 35.8% | 58% | 63.6% | 85.9% | 104% | 94.4% | 52.9% | 39.7% | 92.8% | 99.7% | 61% | 35.9% | 68.4% | 59.2% | 82.2% | 87.2%
N=C(N)c1ccc(-c2ccc(-c3cccs3)o2)cc1 | 85.1% | 67.5 | 12.8% | 64.7% | 0.151% (active) | 61.9% | 45.4% | 62.3% | -97.4% (active) | 57.9% | -13.1% (active) | -72.4% (active) | 0.444% (active) | 39% | 61.6% | -52.3% (active) | 77.9% | -47.3% (active) | -27.4% (active) | -10.2% (active)
Nc1ccc2c(c1)Cc1cc(N)c(Br)cc1-2 | 92.1% | 106 | 113% | 93.4% | 97% | 96.7% | 100% | 120% | 107% | 121% | 99.7% | 104% | 116% | 111% | 109% | 76.8% | 83.1% | 109% | 102% | 97.3%
COc1cc2cc3c(nc2cc1OC)CCN3Cc1ccc(NC(=O)c2ccc(Cl)c(C(F)(F)F)c2)cc1 | 99.7% | 71.2 | 84.9% | 105% | 107% | 86.6% | 97% | 105% | 109% | 117% | 94.7% | 68.8% | 85.4% | 94.5% | 102% | 92.8% | 81.1% | 86.6% | 104% | 95.8%
